Laboratory results from PubChem BioAssay (NCATS).
Records with an inconclusive call do not appear. Calls of active or inactive are those of the source. Unless noted, calls come from the whole dose curve; as a rule, active = well fitted curve in either direction with a large enough effect (not every such curve was filed as active); inconclusive = small, poorly fitted or top-dose-only effect, or another doubt; inactive = flat fitted curve, though single readings scatter.

Tests used:
[1] = AP1 Signaling Pathway (AID 357); conditions: ME-180 (cervical carcinoma) AP-1-bla reporter, EGF-induced, beta-lactamase ratio, 5 h; at 17.2 µM (top of the series) unless noted;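 note: ME-180 reporter cells stimulated with EGF at its EC50 level; % is set by controls: 0 for no effect and ±100 for the full control effect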
In short: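 Titration-series screen for positive or negative modulators of EC50 EGF-induced signaling in ME-180 cells carrying an AP-1-driven beta-lactamase reporter. After 5 hours at 37 degrees Celsius, CCF4 460nm/530nm emission ratio gave %Activity; AC50 values derived.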

[2] = NFAT Signaling Pathway (AID 444); conditions: Jurkat NFAT-bla M1, carbachol, beta-lactamase ratio, 5 h; at 17.2 µM (top of the series) unless noted;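 note: carbachol stimulus at about its EC50 of 1 µM final; % is set by controls: 0 for no effect and ±100 for the full control effect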
In short: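 Jurkat cells with NFAT-driven β-lactamase reporter and co-expressed M1 receptor, stimulated with carbachol (final 1 uM, ~EC50), compound titration, 5 h at 37 °C. CCF4 loaded 1 h at RT; 460/530 nm ratio gave %activity and AC50.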

[3] = Stat Signaling Pathway (AID 446);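 note: ME-180 cervical cancer cells given 40 pM IL-6 alongside compound; SIE-controlled beta-lactamase reporter measured as 460/530 nm FRET emission ratio; % is set by controls: 0 for no effect and ±100 for the full control effect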
In short: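 Compound effects on IL-6-induced STAT reporter activity were measured in ME-180 cells. After overnight culture, cells were co-treated with 40 pM IL-6 for 5 hrs before beta-lactamase substrate loading at room temperature.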

[4] = target: Glucocorticoid receptor (Homo sapiens) (UniProt P04150); assay: GR-GFP Redistribution (AID 450;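 active = compounds whose dose series gives a full or clear partial fitted curve of increased nuclear translocation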; note: potency is the fitted concentration of half-maximal effect); conditions: U2OS GR-GFP nuclear translocation, laser cytometry, 2 h
Glucocorticoid receptor (Homo sapiens), sequence (P04150 whole entry, looked up): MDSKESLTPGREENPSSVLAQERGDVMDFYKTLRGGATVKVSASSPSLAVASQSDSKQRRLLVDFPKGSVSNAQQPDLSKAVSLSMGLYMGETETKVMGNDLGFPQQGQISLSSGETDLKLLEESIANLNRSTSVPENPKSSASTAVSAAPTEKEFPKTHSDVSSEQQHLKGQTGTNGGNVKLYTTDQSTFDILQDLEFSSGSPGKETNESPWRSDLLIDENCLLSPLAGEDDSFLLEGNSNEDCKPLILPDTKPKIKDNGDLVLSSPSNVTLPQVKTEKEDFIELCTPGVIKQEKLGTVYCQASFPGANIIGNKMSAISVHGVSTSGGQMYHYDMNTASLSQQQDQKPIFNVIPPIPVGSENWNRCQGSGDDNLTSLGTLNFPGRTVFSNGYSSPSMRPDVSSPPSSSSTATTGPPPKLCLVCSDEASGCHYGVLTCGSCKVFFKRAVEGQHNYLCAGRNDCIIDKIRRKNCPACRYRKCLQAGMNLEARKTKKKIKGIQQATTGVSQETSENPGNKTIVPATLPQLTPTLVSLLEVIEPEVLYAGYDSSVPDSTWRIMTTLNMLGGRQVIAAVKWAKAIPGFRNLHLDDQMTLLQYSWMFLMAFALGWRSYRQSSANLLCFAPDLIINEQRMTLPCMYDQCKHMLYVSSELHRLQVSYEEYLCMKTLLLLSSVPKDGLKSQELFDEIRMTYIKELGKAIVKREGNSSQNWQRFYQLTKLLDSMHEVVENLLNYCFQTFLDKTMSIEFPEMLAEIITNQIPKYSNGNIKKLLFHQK

CC1(C)NCCN2C(=O)CSC21 (centres undefined)
inactive: activity change, negative = inhibition [1] 17.6% | activity change, negative = inhibition [2] 0.762% | outcome [3] | Potency [4] > 20.6 µM
